Bioassay records (PubChem BioAssay)
ADAM17 inh: inhibitors of human ADAM17. P78536. recombinant ADAM17, EDANS/DABCYL FRET peptide cleavage. inhibition, % at 6.95 µM. 370,000 compounds, 0.83% hits. AID 720648;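 active means inhibition above the mean of compounds lying between control limits plus 3 SD, set per campaign, cut at about 8.5% in these data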
ADAM10 inh: ADAM10 inhibition, QFRET primary screen. inhibition, % at 7 µM. 370,000 compounds, 0.62% hits. recombinant ADAM10, EDANS/DABCYL FRET peptide cleavage, 3 h. O14672;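 active means inhibition above a per-campaign cutoff equal to the mean of compounds falling between control-based bounds plus 3 SD, cut at about 20% in these data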
AHR act: human AHR activation; P35869; AHR-responsive luciferase reporter cells, luminescence; activation, % at 5 µM; 320,000 compounds, 2.5% hits; in the data active means activation above about 47%
proKLK7 act: activates the human kallikrein-7 zymogen. P49862. purified proKLK7, EDANS-DABCYL substrate fluorescence; 100% is mature enzyme control, 0% vehicle. activation, % at 7 µM. 370,000 compounds, 0.9% hits;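 active means activation above the mean of all tested compounds plus 3 SD, computed per campaign excluding outliers beyond control limits, cut at about 13% in these data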
Target sequence (P49862 whole entry, looked up): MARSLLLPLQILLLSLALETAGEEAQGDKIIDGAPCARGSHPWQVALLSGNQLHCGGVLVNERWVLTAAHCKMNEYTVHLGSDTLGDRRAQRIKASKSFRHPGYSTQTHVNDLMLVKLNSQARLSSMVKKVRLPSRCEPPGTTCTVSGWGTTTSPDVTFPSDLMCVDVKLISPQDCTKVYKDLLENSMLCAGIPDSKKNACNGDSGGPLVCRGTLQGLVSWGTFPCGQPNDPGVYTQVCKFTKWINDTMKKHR
GRIN3A LBD mod: modulates the human NR3A ligand-binding domain | NR3A LBD differential scanning fluorimetry, Tm shift; 0% = protein alone, 100% = glycine-bound protein | Tm shift relative to glycine control, % at 25 µM | 340,000 compounds, 2.5% hits | AID 1259313;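 active means melting temperature shift of at least 10% of the positive control shift, at one fixed dose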
rCAG binder: molecules binding r(CAG) RNA repeats | r(CAG) RNA repeat, TO-PRO-1 dye displacement fluorescence | AID 651821 | 370,000 compounds, 1.3% hits | inhibition, % at 3 µM;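 active means inhibition above the plate cutoff, the mean of all test compounds on that plate plus 3 SD, cut at about 35% in these data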;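 further: higher means more dye released from RNA so lower well fluorescence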
ADAM10 confirm: human ADAM10 inhibition, confirmation; 2,100 compounds, 1% hits; shares compounds with ADAM10 inh; inhibition, % at 6.95 µM; ADAM10 QFRET peptide cleavage, EDANS fluorescence;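 active means inhibition above about 20% chosen separately for each screening run, limit read from the data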
ADAM17 counter: counter-screen for ADAM10 exosite inhibitors: inhibitors of human ADAM17. shares compounds with ADAM10 inh. ADAM17 QFRET peptide cleavage, EDANS fluorescence. inhibition, % at 6.95 µM. 2,100 compounds, 0.5% hits. AID 743214;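 active means mean triplicate inhibition above the solvent-only control wells' mean plus 3 SD, cut at about 12% in these data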
ADAM10 ctr: inhibits human ADAM10 in ADAM17 exosite counter-screen | shares compounds with ADAM17 inh | recombinant ADAM10, EDANS/DABCYL FRET peptide cleavage, 3 h | inhibition, % at 6.95 µM | 2,900 compounds, 47% hits;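 active means mean inhibition over the triplicate runs exceeds the activity threshold set in the earlier primary screen, cut at about 20% in these data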
ADAM17 confirm: human ADAM17 inhibition, confirmation. 2,900 compounds, 65% hits. AID 743257. inhibition, % at 6.95 µM. recombinant ADAM17, EDANS/DABCYL QFRET peptide cleavage. shares compounds with ADAM17 inh;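 active means mean inhibition across replicates above the hit cutoff set in the primary screen, cut at about 8.5% in these data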
A number is an active result. Most compounds without a hit are left out; they make up all but 7% or so of the library.

Screening CNc1ccc(C=C2C=Cc3ccccc32)cc1 returned ADAM17 inh 13, ADAM10 inh 41, proKLK7 act inactive, GRIN3A LBD mod inactive, rCAG binder inactive, ADAM10 confirm inactive, ADAM17 counter inactive, ADAM10 ctr 46 and ADAM17 confirm 18.
For O=C(Nc1cc(Oc2ccccc2)cc([N+](=O)[O-])c1)C12CC3CC(C1)CC(n1cnc(Cl)n1)(C3)C2 the results were ADAM17 inh 9.7, ADAM10 inh 21.9, AHR act inactive, proKLK7 act inactive, GRIN3A LBD mod inactive, rCAG binder inactive, ADAM10 confirm inactive, ADAM17 counter inactive, ADAM10 ctr 28.4 and ADAM17 confirm 11.2.
For O=C(OC(c1ccc(NS(=O)(=O)c2ccccc2)cc1)(C(F)(F)F)C(F)(F)F)c1ccccc1 the results were ADAM17 inh 13, ADAM10 inh 32, AHR act inactive, proKLK7 act inactive, GRIN3A LBD mod inactive, rCAG binder inactive, ADAM10 confirm inactive, ADAM17 counter inactive, ADAM10 ctr 36 and ADAM17 confirm 18.
COC(=O)[C@]12C[C@H](CC(=O)N3CCCCC3)C(=O)N(CCc3ccc(OC)c(OC)c3)C1=C[C@H](COCc1ccccc1)O[C@@H]2C was read as ADAM17 inh inactive, ADAM10 inh 58.3, proKLK7 act inactive, rCAG binder inactive, ADAM10 confirm inactive and ADAM17 counter inactive.
Screening Cc1ccc(NC(=O)c2cccc(OCc3c(C)noc3C)c2)cc1S(=O)(=O)Nc1ccccc1Cl returned ADAM17 inh 10.2, ADAM10 inh 21.8, AHR act inactive, proKLK7 act inactive, GRIN3A LBD mod inactive, rCAG binder inactive, ADAM10 confirm inactive, ADAM17 counter inactive, ADAM10 ctr 33.7 and ADAM17 confirm 16.3.
Screening Cc1ccc(Cn2nnc3c(=O)[nH]c(C4CCN(S(=O)(=O)c5cc(C)ccc5C)CC4)nc32)cc1 returned ADAM17 inh 15, ADAM10 inh 43, AHR act inactive, proKLK7 act inactive, GRIN3A LBD mod inactive, rCAG binder inactive, ADAM10 confirm inactive, ADAM17 counter inactive, ADAM10 ctr 25 and ADAM17 confirm 11.
Screening CCOC(=O)C1(C)CCN1C(=O)/C=C/c1ccccc1 (centres undefined) returned ADAM17 inh inactive, ADAM10 inh inactive, proKLK7 act inactive and rCAG binder inactive.
`CCOc1cc(C(c2c(C)[nH][nH]c2=O)c2c(C)[nH][nH]c2=O)ccc1OC(=O)c1cccc([N+](=O)[O-])c1` gave ADAM17 inh 23.5, ADAM10 inh 27.3, AHR act inactive, proKLK7 act inactive, GRIN3A LBD mod inactive, rCAG binder inactive, ADAM10 confirm inactive, ADAM17 counter inactive, ADAM10 ctr inactive and ADAM17 confirm inactive.
Screening CC(=NNC(=O)CSc1nnc(-c2ccc(C(C)(C)C)cc2)n1-c1ccccc1)c1cccc2ccccc12 returned ADAM17 inh 8.9, ADAM10 inh 22.6, proKLK7 act inactive, rCAG binder inactive, ADAM10 confirm inactive, ADAM17 counter inactive, ADAM10 ctr inactive and ADAM17 confirm 12.5.
CC(=O)c1ccc(O)c(CC=C(C)C)c1 was read as ADAM17 inh inactive, ADAM10 inh inactive, AHR act inactive, proKLK7 act inactive, GRIN3A LBD mod inactive and rCAG binder inactive.
`CCCCOc1ccc(Cc2c(O)nc(SC)[nH]c2=O)cc1` gave ADAM17 inh inactive, ADAM10 inh inactive, AHR act inactive, proKLK7 act inactive, GRIN3A LBD mod inactive and rCAG binder inactive.
For Nc1ccc(Nc2nc(-c3cc4ccccc4oc3=O)cs2)cc1 the results were ADAM17 inh inactive, ADAM10 inh inactive, AHR act inactive, proKLK7 act inactive, GRIN3A LBD mod inactive and rCAG binder inactive.
For Cc1cc(N2C(=O)C(O)=C(C(=O)c3cc4ccccc4o3)C2c2ccc(OC(C)C)cc2)no1 (centres undefined) the results were ADAM17 inh inactive, ADAM10 inh inactive, AHR act inactive, proKLK7 act inactive, GRIN3A LBD mod inactive and rCAG binder inactive.
`Cc1ccc2nc(Nc3ccccc3)c(C=O)c(=O)n2c1` gave ADAM17 inh inactive, ADAM10 inh inactive, AHR act inactive, proKLK7 act inactive, GRIN3A LBD mod inactive and rCAG binder inactive.
S=c1[nH]nc(-c2cc(-c3ccco3)[nH]n2)n1-c1ccccc1Cl was read as ADAM17 inh inactive, ADAM10 inh inactive, AHR act inactive, proKLK7 act inactive, GRIN3A LBD mod inactive and rCAG binder inactive.
For COc1ccc(S(=O)(=O)N2CCC(c3cc(-c4cccc5ccccc45)n[nH]3)CC2)cc1 the results were ADAM17 inh 11, ADAM10 inh 25, AHR act inactive, proKLK7 act inactive, GRIN3A LBD mod inactive, rCAG binder inactive, ADAM10 confirm inactive, ADAM17 counter inactive, ADAM10 ctr inactive and ADAM17 confirm 9.1.
CSc1ccc(S(=O)(=O)NCc2ccc(Cl)cc2Cl)cc1 was read as ADAM17 inh inactive, ADAM10 inh 20, AHR act inactive, proKLK7 act inactive, GRIN3A LBD mod inactive, rCAG binder inactive, ADAM10 confirm inactive and ADAM17 counter inactive.
For C#CCNC(=O)C[C@H]1C(=O)N(Cc2ccc(OC)cc2)C2=CCCC[C@@]21C(=O)OCC the results were ADAM17 inh inactive, ADAM10 inh inactive, proKLK7 act inactive and rCAG binder inactive.
O=C(Nc1nc2ccccc2s1)C1CCCN1S(=O)(=O)c1ccc(Cl)cc1 (centres undefined) was read as ADAM17 inh 11, ADAM10 inh 30, AHR act inactive, proKLK7 act inactive, GRIN3A LBD mod inactive, rCAG binder inactive, ADAM10 confirm inactive, ADAM17 counter inactive, ADAM10 ctr 33 and ADAM17 confirm 17.
Screening O=C1[C@H]2[C@@H](c3ccc(C(F)(F)F)cc3)N[C@]3(CCCN(Cc4ccc(C(F)(F)F)cc4)C3=O)[C@H]2C(=O)N1Cc1ccccc1 returned ADAM17 inh 13, ADAM10 inh 31, proKLK7 act inactive, rCAG binder inactive, ADAM10 confirm inactive, ADAM17 counter inactive, ADAM10 ctr 41 and ADAM17 confirm 24.
For O=C(NC(C(=O)N/N=C/c1cccc2ccccc12)c1n[nH]c(=O)c2ccccc12)c1ccccc1 (centres undefined) the results were ADAM17 inh inactive, ADAM10 inh 21.9, AHR act inactive, proKLK7 act inactive, GRIN3A LBD mod inactive, rCAG binder inactive, ADAM10 confirm inactive and ADAM17 counter inactive.
